This is an account of results in PubChem BioAssay.

“And” between values parts separate entries of the source, which are not always exact repeats. Equal values may be shown once. A number with no mark means an inactive call. The rule behind the calls is not given here.

In the assay the test system is Aerobactin synthetase IucA (Klebsiella pneumoniae hvKP1). The assay can be described thus: Biochemical IucA enzyme inhibition primary screen of the Spectrum library (AID 1346200).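 Note: 100% = wells without compound and 0% = wells lacking enzyme.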 Particulars: malachite green pyrophosphate, A620, at 8 µM, active compounds read low.

As to `COc1ccc(/C=C/C(=O)O)cc1OC`, the activity remaining is 110% and 92.7%.

Take `CS(=O)(=O)c1ccc(C2=C(c3ccccc3)C(=O)OC2)cc1`: the activity remaining is 87.7%.

As to `CC(C)[C@@H]1CC[C@@H](C)C[C@H]1OC(=O)c1ccccc1`, the activity remaining was 120%.

`CC(=O)Nc1ccc(O)cc1`: the activity remaining was 90%.

Turning to `COc1cc(OC)cc(OC)c1`, the activity remaining is 117%.

Take `Cc1c(C)c2c(c(C)c1O)CCC(C)(COc1ccc(CC3SC(=O)NC3=O)cc1)O2` (stereo not given): the activity remaining is 117%.

As for `O=c1c(O)cccc2cc(O)c(O)c(O)c12`, the activity remaining is 107%.

In the case of `O=C1O[C@H](C(O)CO)C(O)=C1O` (stereo not given in full), the activity remaining is 92.2%.

Consider `COc1ccc(-c2c(O)c3c(OC)c4c(cc3oc2=O)OC(C)(C)CC4)cc1`, for which the activity remaining was 99.1%.

Regarding `CN(C(=O)CN(CCO)CC(=O)N(C)C(C)(C)Cc1ccccc1)C(C)(C)Cc1ccccc1`, the activity remaining is 101%.

On to `CCCc1nc(C(C)(C)O)c(C(=O)OCc2oc(=O)oc2C)n1Cc1ccc(-c2ccccc2-c2nn[nH]n2)cc1`, for which the activity remaining is 121%.

For `COC(=O)C1=CO[C@@H](O[C@@H]2O[C@H](CO)[C@@H](O)[C@H](O)[C@H]2O)[C@H]2C1C(=O)C[C@@H]2C` (stereo not given in full), the activity remaining was 112%.

For the compound `C[C@H]1CC2C([C@@H](O)C[C@@]3(C)C2CC[C@]3(O)C(=O)COC(=O)CCC(=O)O)[C@@]2(C)C=CC(=O)C=C12` (stereo not given in full), the activity remaining is 91.3%.

For the compound `N=c1ccn2c(n1)O[C@@H]1[C@@H](O)[C@H](CO)O[C@@H]12`, the activity remaining is 97.5%.

In the case of `OC1CC2CCCC(C1)N2Cc1ccccc1` (stereo not given), the activity remaining was 93.4%.

As for `CC[C@H](CCC(C)[C@H]1CCC2C3CCC4C[C@@H](O)CC[C@]4(C)C3CC[C@@]21C)C(C)C` (stereo not given in full), the activity remaining is 102%.

`O=C(O)c1cc(=O)c2c(OCC(O)COc3cccc4oc(C(=O)O)cc(=O)c34)cccc2o1`: the activity remaining was 115%.

On to `C/C=C/c1ccc(OC)cc1`, for which the activity remaining was 98.6%.

In the case of `O=C1c2ccccc2C(=O)c2c1ccc(O)c2O`, the activity remaining was 112%.

Take `O=C(O)c1ccc2c(c1)OCO2`: the activity remaining is 101%.

In the case of `CNCc1ccccc1`, the activity remaining was 108%.

For the compound `O=C(/C=C/C=C/c1ccc2c(c1)OCO2)N1CCCCC1`, the activity remaining is 104%.

For the compound `N[C@@H]1[C@@H](O[C@@H]2O[C@H](C(=O)O)[C@@H](O)[C@H](O)[C@H]2O)[C@@H](O)[C@@H](CO)O[C@@H]1O`, the activity remaining is 100%.

Regarding `O=C(O)CCCN1C(=O)c2cccc3cccc(c23)C1=O`, the activity remaining was 110%.

In the case of `NC(=O)c1ccccc1O`, the activity remaining was 88.1%.

Regarding `CCCc1nc(C)c2c(=O)[nH]c(-c3cc(S(=O)(=O)N4CCN(CC)CC4)ccc3OCC)nn12`, the activity remaining was 111%.

`Cc1cc(NC(=O)C2=C(O)c3ccccc3S(=O)(=O)N2C)no1`: the activity remaining is 94.1%.

In the case of `C[N+](C)(C)CC(O)CC(=O)O` (stereo not given), the activity remaining is 99.1%.

`CCn1cc(C(=O)O)c(=O)c2cc(F)c(N3CCNCC3)nc21`: the activity remaining is 91.3%.

Consider `O=C(O)c1cc(=O)c(O)c2c(O)c(O)ccc2c1`, for which the activity remaining is 90.4%.

For `COc1ccc(-c2coc3cc(O)cc(O)c3c2=O)cc1`, the activity remaining was 98.7%.

On to `Cc1onc(-c2ccccc2Cl)c1C(=O)N[C@@H]1C(=O)N2[C@@H]1SC(C)(C)[C@@H]2C(=O)O`, for which the activity remaining is 96.2%.

For `CN1C2CCC1CC(OC(=O)C(CO)c1ccccc1)C2` (stereo not given), the activity remaining was 108%.

Take `Nc1cc(-c2ccncc2)c[nH]c1=O`: the activity remaining is 122%.

As for `COC(=O)[C@@H]1OC(=O)C2OC23[C@@]1(C)CCC1[C@@]2(C)CCC(=O)C(C)(C)C2C[C@@H](OC(C)=O)[C@]13C` (stereo not given in full), the activity remaining is 112%.

As to `CC1=C(/C=C/C(C)=C/C=C/C(C)=C/C=C/C=C(C)/C=C/C=C(C)/C=C/C2=C(C)C(=O)C(O)CC2(C)C)C(C)(C)CC(O)C1=O` (stereo not given), the activity remaining was 109%.

As for `CC(=O)O[C@@H]1c2c(ccc3ccc(=O)oc23)OC(C)(C)[C@@H]1OC(=O)CC(C)C`, the activity remaining is 103%.

Turning to `CN1CCN(C(c2ccccc2)c2ccccc2)CC1`, the activity remaining was 113%.

For the compound `CC(CN(C)C)CN1c2ccccc2Sc2ccccc21` (stereo not given), the activity remaining is 101%.

With `CCC(Cc1c(I)cc(I)c(N)c1I)C(=O)O` (stereo not given), the activity remaining is 103%.

In the case of `Cc1c(S(=O)(=O)O)oc2c1C(=O)C(=O)c1c-2ccc2c1CCCC2(C)C`, the activity remaining was 127%.

On to `CN1CCC(OC(c2ccccc2)c2ccccc2)CC1`, for which the activity remaining was 108%.

As to `Cn1nnnc1SCC1=C(C(=O)O)N2C(=O)C(NC(=O)C(OC=O)c3ccccc3)C2SC1` (stereo not given), the activity remaining is 118%.

On to `CC(Cc1ccc(O)c(O)c1)(NN)C(=O)O` (stereo not given), for which the activity remaining was 111%.

Take `CC(=O)O[C@H]1CC2CCC3C(CC[C@@]4(C)C3C[C@H]([N+]3(C)CCCCC3)[C@@H]4OC(C)=O)[C@@]2(C)C[C@@H]1[N+]1(C)CCCCC1` (stereo not given in full): the activity remaining is 124%.

Take `C=C1C[C@]23C[C@@]1(O)CC[C@H]2[C@@]12C=C[C@H](O)C(C)(C(=O)O1)[C@H]2[C@@H]3C(=O)O`: the activity remaining is 121%.

For `C[C@]12CCC3c4ccc(O)cc4CCC3C1C[C@@H](O)[C@@H]2O` (stereo not given in full), the activity remaining was 99.6%.

With `CC(=O)Oc1ccc2c(c1C(C)C)CCC1C(C)(C)CCC[C@]21C` (stereo not given in full), the activity remaining was 97.3%.

As for `CC1(C)C=Cc2cc3ccc(=O)oc3cc2O1`, the activity remaining is 119%.

Take `CCN(CC)CCOc1ccc(/C(=C(\Cl)c2ccccc2)c2ccccc2)cc1`: the activity remaining was 111%.

For `NS(=O)(=O)c1cc2c(cc1Cl)NC(C(Cl)Cl)NS2(=O)=O` (stereo not given), the activity remaining was 108%.

Turning to `CCOC(=O)c1c(C)cc(O)cc1O`, the activity remaining was 119%.

Consider `Oc1cc(O)c2c(c1)O[C@H](c1ccc(O)c(O)c1)[C@H](O)C2`, for which the activity remaining was 99.8%.

Regarding `CC1(C)S[C@@H]2[C@H](NC(=O)Cc3ccccc3)C(=O)N2[C@H]1C(=O)O`, the activity remaining is 111%.

With `Cn1c(=O)[nH]c(=O)c2[nH]cnc21`, the activity remaining was 109%.

As to `O=C(O)c1cc(=O)c2ccccc2o1`, the activity remaining was 110%.

In the case of `C1CCN2C[C@@H]3C[C@H](CN4CCCC[C@@H]34)[C@H]2C1`, the activity remaining was 106% and 89.3%.

Turning to `CCCCOc1ccc(OCCCN2CCOCC2)cc1`, the activity remaining was 104%.

`CCOC(=O)[C@H](CCc1ccccc1)N[C@@H](C)C(=O)N1CCC[C@H]1C(=O)O`: the activity remaining is 113%.

Regarding `OCCN1C[C@@H](O)[C@@H](O)C(O)C1CO` (stereo not given in full), the activity remaining was 114%.
